TEAD-YAP inh: TEAD-YAP interaction inhibition; AID 1259422; HEK-TIYL cells, TEAD-Gal4/YAP UAS-luciferase luminescence; inhibition, % at 9.12 µM; actives 1.4% (n = 640,000); in the data active = inhibition above about 32%;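 also: 0% = median of test compound wells and 100% = reference inhibitor wells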
GPR151 activ: human GPR151 activation; Q8TDV0; activation, % at 11.2 µM; actives 1% (n = 650,000); PathHunter beta-arrestin GPR151 cells, luminescence; in the data active = activation above about 4.9%;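 also: 0% = median of compound wells and 100% = cells with positive control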
MITF inh: human MITF inhibition, primary screen; AlphaScreen MITF homodimerization, bead proximity signal; inhibition, % at 2.6 µM; actives 0.91% (n = 650,000); AID 1259374; in the data active = inhibition above about 50%;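 also: 0% = vehicle wells with protein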
FBW7 act: human FBW7 E3 ligase activation, primary screen. Q969H0. actives 0.13% (n = 650,000). AlphaScreen FBW7–phospho-cyclin E peptide binding, activator screen. AID 1259310. normalized activity (activation), % at 26.1 µM; in the data active = normalized activity above about 1.9%;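 also: purified mutant Fbw7 with reduced substrate affinity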
Target sequence (Q969H0 whole entry, looked up): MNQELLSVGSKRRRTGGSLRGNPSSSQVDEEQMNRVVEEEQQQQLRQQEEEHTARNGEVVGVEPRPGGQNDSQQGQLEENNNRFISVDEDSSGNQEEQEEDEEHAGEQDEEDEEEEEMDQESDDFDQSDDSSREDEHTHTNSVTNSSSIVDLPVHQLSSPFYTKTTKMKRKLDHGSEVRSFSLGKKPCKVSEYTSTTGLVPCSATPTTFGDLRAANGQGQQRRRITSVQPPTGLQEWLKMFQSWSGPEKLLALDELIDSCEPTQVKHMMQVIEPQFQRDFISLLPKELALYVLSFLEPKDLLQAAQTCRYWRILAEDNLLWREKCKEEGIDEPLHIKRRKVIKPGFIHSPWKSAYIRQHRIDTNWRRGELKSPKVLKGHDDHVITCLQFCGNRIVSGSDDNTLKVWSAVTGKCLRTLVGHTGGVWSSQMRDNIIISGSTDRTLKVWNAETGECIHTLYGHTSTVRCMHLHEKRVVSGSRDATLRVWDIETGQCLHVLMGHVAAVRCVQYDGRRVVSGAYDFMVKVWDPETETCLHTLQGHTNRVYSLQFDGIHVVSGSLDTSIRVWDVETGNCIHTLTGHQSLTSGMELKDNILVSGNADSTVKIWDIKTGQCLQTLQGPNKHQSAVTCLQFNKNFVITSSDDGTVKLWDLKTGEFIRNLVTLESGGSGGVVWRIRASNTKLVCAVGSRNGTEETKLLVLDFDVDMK
GPR151 confirm: confirmation of human GPR151 activators. shares compounds with GPR151 activ. GPR151 PathHunter beta-arrestin cells, luminescence, 90 min; % of EA-reagent control over plate median. activation, % at 11.2 µM. 6,700 tested, under 10 active. AID 1508609;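 active = mean percent activation across replicates above the confirmation screen cutoff of 4.91%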
GPR119 counter: GPR119 activation, counter-screen for GPR151 activators; shares compounds with GPR151 activ; GPR119 PathHunter beta-arrestin cells, luminescence, 90 min; 0 = compound-well median, 100 = enzyme-acceptor control; activation, % at 11.2 µM; actives 0.3% (n = 6,700);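 active = mean percent activation in the counterscreen above 29.09%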;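 also: counterscreen on off-target GPR119 to flag nonselective hits from the GPR151 activator screen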
An asterisk follows results filed as active; . = no result shown. In the library only some 3.4% were active in any assay of this set; here they are far more common.

SMILES	TEAD-YAP inh	GPR151 activ	MITF inh	FBW7 act	GPR151 confirm	GPR119 counter
Cc1ccc(N(C(=O)CCc2ccccc2)C2C=CS(=O)(=O)C2)cc1C (stereo unspecified)	9	5.4*	0	0	0	3
CCN(c1ccccc1)S(=O)(=O)c1nnc(NC(=O)c2ccccc2OC)s1	3	5.0*	-9	0	1	5
Cc1cnc(C(=O)OCC(=O)c2cc(C)n(CCc3ccc(F)cc3)c2C)cn1	0	8.1*	2	0	1	8
CCCCn1c(SC)nc2sc3c(c2c1=O)CCCC3	3	-1	13	0	.	.
Cc1cn[nH]c1C1CCCN(S(=O)(=O)/C=C/c2ccccc2)C1 (stereo unspecified)	-5	-1	-7	0	.	.
CC1CCCC(N2CCN(C3CCN(Cc4ccccc4)CC3)CC2)C1 (stereo unspecified)	12	0	34	0	.	.
COc1ccc(NC(=O)C2CCC(Cn3c(=S)[nH]c4ccccc4c3=O)CC2)cc1 (stereo unspecified)	-11	7.0*	-6	0	0	-11
Cc1ccc(C2CC(=O)n3nc(N)nc3N2)cc1 (stereo unspecified)	-1	5.9*	14	0	0	5
C=CCNC(=O)C(=O)Nc1nc(-c2ccccc2)cs1	-28	-1	11	0	.	.
COc1ccc(-c2nnc(SCC(=O)Nc3ccc(S(N)(=O)=O)cc3)o2)cc1	2	2	10	0	.	.
O=C(NCCN1CCOCC1)c1cccc(-n2ncc3cc(Nc4ccccc4Cl)ccc32)c1	11	-1	5	0	.	.
CCN(CC)C(=O)CN1CCN(c2ccc(OC)cc2)CC1	-7	0	1	0	.	.
CCOC(=O)c1cc2c(c(CSc3nc4ccccc4c(=O)n3Cc3cccs3)c1)OCOC2	-9	1	1	0	.	.
O=C(NNC(=O)C1CCCCC1)c1cnccn1	-3	0	13	0	.	.
O=c1[nH]c2ccc(Br)cc2[nH]c1=O	3	1	1	0	.	.
COC(=O)c1ccc(OCC2c3cc(OC)c(OC)cc3CCN2C(=O)c2cccc(OC)c2OC)cc1 (stereo unspecified)	-13	5.3*	0	0	1	1
CCCCNCCCOc1cccc(OC)c1	8	0	14	0	.	.
N/C(=N\OC(=O)CCC1CCCC1)c1ccc(Cl)cc1	2	6.0*	17	0	1	7
CCN1CCN(Cc2ccc(OC)c3ccccc23)CC1	0	0	31	0	.	.
CCCCCOC(=O)C1=C(C)NC2=C(C(=O)CCC2)C1c1cc(Br)c(O)c(OCC)c1 (stereo unspecified)	2	5.5*	9	0	-1	-3
Cn1cc(CN[C@H]2C[C@H]3C(=O)N[C@@H](CO)C(=O)N3C2)c(-c2ccccc2)n1	-6	1	-9	0	.	.
CCCN(CCC)CCCn1cnc2c([nH]c3ccc(OC)cc32)c1=O	-1	5.1*	-4	0	0	5
COc1ccc(NC(=O)CC(C)S(=O)(=O)c2ccc3c(c2)OCC(=O)N3)cc1OC (stereo unspecified)	-1	9.6*	-15	0	-1	-6
CC(=O)Nc1cccc(NC(=O)CSc2nnnn2-c2ccc3c(c2)OCO3)c1	-1	5.6*	6	1	0	11
Cc1nc(C)c(C(=O)NN)cc1C(=O)NN	-10	0	10	0	.	.
SMILES	TEAD-YAP inh	GPR151 activ	MITF inh	FBW7 act	GPR151 confirm	GPR119 counter
COc1ccccc1CNC(=O)c1cnn2c(C)c(Cc3ccc(C)cc3)c(C)nc12	-4	5.6*	-7	0	0	12
COc1cc2c(cc1OC)C(Cc1ccccc1Br)=NC(C)(C)C2	9	0	-2	0	.	.
CC(=O)Nc1ccc(NC(=O)CSc2nnc(-c3ccncc3)n2N)cc1	3	5.5*	16	0	-1	6
Cc1ccccc1OCCCCNC(C)(C)C	-5	0	-10	0	.	.
CC(=O)c1c(C)nnn1-c1nonc1C	8	5.1*	15	1	1	-4
O=C(Nc1sc2c(c1C(=O)N1CCCCC1)CCC2)c1ccccc1Cl	-13	1	-3	0	.	.
O=C(CSc1nccc(=O)[nH]1)Nc1nccs1	-1	6.5*	7	0	0	11
Cc1ccc(CN2CCN(C/C(Cl)=C/c3ccccc3)CC2CCO)o1 (stereo unspecified)	7	5.4*	8	0	0	-1
COc1ccccc1OCCN1CCN(c2ccccc2)CC1	14	0	-1	0	.	.
CC(O)CCC(=O)N/N=C/c1cc([N+](=O)[O-])ccc1O (stereo unspecified)	3	10*	7	-2	0	0
O=C(Nc1ccc(N2CCOCC2)cc1)c1ccc2nc(Nc3ccc(N4CCOCC4)cc3)sc2c1	-4	0	5	0	.	.
O=C(OCc1ccccc1)/C(=C/c1c[nH]c2ccccc12)[N+](=O)[O-]	8	5.5*	13	0	-1	-2
CN(C)CCCN(Cc1ccc2c(c1)OCO2)C(=O)NC1CCCCC1	-1	5.2*	6	0	0	-3
Cc1cc(OCCCN2CCNCC2)cc(C(C)C)c1	-4	-1	38	0	.	.
Cn1c(C(=O)O)c(CC(=O)NCC2COc3ccccc3O2)c2ccccc21 (stereo unspecified)	-6	2	17	0	.	.
Cc1ccc(-c2c(Nc3ccccc3F)c(=O)c2=O)cc1C	49*	5.8*	3	0	0	4
CC1=C(C(=O)Nc2ccccc2F)C(c2ccccn2)C2=C(CC(C)(C)CC2=O)N1 (stereo unspecified)	4	0	11	0	.	.
NC(=O)COC(=O)/C=C/c1ccc(Cl)cc1	3	5.6*	3	0	0	0
CCN1C(=O)C(CC(=O)Nc2ccc(OC)cc2)N(Cc2cccs2)C1=S (stereo unspecified)	-1	5.9*	1	0	1	9
CCOC(=O)C1=C(C)NC2=C(C(=O)CC(c3ccc(OC)c(OC)c3)C2)C1c1cccc(Br)c1 (stereo unspecified)	15	0	-3	0	.	.
CC(C)C(=O)Nc1ccc(NC(=O)c2ccc(Cl)cc2)nc1	-38	3	7	0	.	.
CCCn1c(=O)c2c(nc3n(-c4ccc(C(=O)OCC)cc4)c(C)cn23)n(C)c1=O	-4	0	9	-1	.	.
